Assay [1] deals with Thyrotropin-releasing hormone receptor (Homo sapiens) (UniProt P34981). Put plainly: qHTS assay to identify small molecule agonists of the thyrotropin-releasing hormone receptor (TRHR) signaling pathway (AID 1346891; calls by dose curve;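 note: HEK293 cells expressing TRHR with calcium dye readout; series mostly up to about 58 µM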). The essentials: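 In 1536-format, 1500 TRHR-Hek293 cells per well grew 18 h, took up calcium dye for 2 h at 37 °C, received compound, and were read kinetically; 15-point titrations, triplicates.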

Assay [2] is described as follows: Human pregnane X receptor (PXR) small molecule agonists, qHTS cell viability counter screen (AID 1346977). Note: nearly all actives have a fitted effect of over 50% in size. The essentials:
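Readout is CellTiter-Fluor fluorescence from PXR-Luc HepG2 cells. Plated cells rested 5hr, then were treated with compounds for 24hr at 37C and 5% CO2, with reagent present during the last hour.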

Assay [3] can be described thus: Caspase-3/7 induction in HepG2 cells by small molecules, qHTS assay (AID 1346978). Note: nearly all actives have a fitted effect of over 15% in size. Put shortly: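 Caspase-3/7 induction was measured by Caspase-Glo 3/7 luminescence (30 min, room temperature) after a 17 hr compound exposure of wild-type HepG2 cells seeded at 2,000 per well and pre-incubated 5 hr.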
Assay [4] can be described thus: Caspase-3/7 induction in CHO-K1 cells by small molecules, qHTS cell viability counter screen (AID 1346979). Note: nearly all actives have a fitted effect of over 35% in size. Put shortly: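 To flag cytotoxic compounds, treated CHO-K1 wild-type cells were given CellTiter-Fluor at 16hr and read fluorescently after 1hr at 37C; the caspase-3/7 luminescence was measured in these same wells.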
The nature of assay [5]: Caspase-3/7 induction in CHO-K1 cells by small molecules, qHTS assay (AID 1346980). Note: nearly all actives have a fitted effect of over 15% in size. Put shortly: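 Luminescent Caspase-Glo 3/7 read (30min, room temperature) quantified apoptosis induction. Cells were wild-type CHO-K1, treated with compound for 17hr at 37 C and 5% CO2.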
The nature of assay [6]: Caspase-3/7 induction in HepG2 cells by small molecules, qHTS cell viability counter screen (AID 1346981). Note: series mostly up to about 92 µM; nearly all actives have a fitted effect of over 30% in size. The essentials:
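Wild-type HepG2 cells, 2,000/well, settled 5 hr at 37 C, 5% CO2 before compound addition. Viability read by CellTiter-Fluor fluorescence, reagent added after 16 hr compound exposure, then 1 hr at 37C, in the same wells as the caspase read.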

For assay [7], the target named is Nuclear receptor subfamily 1 group I member 2 (Homo sapiens) (UniProt O75469). Nature of the assay: Human pregnane X receptor (PXR) small molecule agonists, qHTS assay (AID 1346982). Note: nearly all actives have a fitted effect of over 35% in size. Note: potency is the fitted concentration of half-maximal effect. The essentials: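 PXR-Luc HepG2 reporter cells (CYP3A4-driven luciferase) in 5% charcoal-stripped FBS medium, plated 5 h before compound addition, then treated 24 h at 37C. Luciferase read by ONE-Glo luminescence after 30 min at room temperature.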

The target of assay [8] is Cytochrome P450 2D6 (Homo sapiens) (UniProt P10635). Nature of the assay: Cytochrome P450 Family 2 Subfamily D Member 6 (CYP2D6) small molecule antagonists: luciferase reporter qHTS assay (AID 1671196). For activity change, negative = inhibition: series mostly up to about 120 µM. Note: nearly all actives have a fitted effect of over 50% in size. Note: potency is the fitted concentration of half-maximal effect. Put shortly:
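Cell-free P450-Glo system: CYP2D6 with proluciferin substrate was pre-incubated with compound for 10 min, then reacted with NADPH regeneration for 1 h at room temperature. Luciferin product was detected after 20 min, and data were reported as relative luminescence units.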

Assay [9] deals with Cytochrome P450 2C9 (Homo sapiens) (UniProt P11712). Nature of the assay: Cytochrome P450 Family 2 Subfamily C Member 9 (CYP2C9) small molecule antagonists: luciferase reporter qHTS assay (AID 1671198). For activity change, negative = inhibition: series mostly up to about 120 µM. Note: nearly all actives have a fitted effect of over 50% in size. Note: potency is the fitted concentration of half-maximal effect. The essentials: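 Enzyme-substrate mix preincubated with compound 10 min at room temperature; reaction started with NADPH regeneration solution, 1 h 37C. Luminescent luciferin product read after 20 min detection reagent.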

Assay [10] has as its target Cytochrome P450 1A2 (Homo sapiens) (UniProt P05177). Put plainly: Cytochrome P450 Family 1 Subfamily A Member 2 (CYP1A2) small molecule antagonists: luciferase reporter qHTS assay (AID 1671199). For activity change, negative = inhibition: series mostly up to about 120 µM. Note: nearly all actives have a fitted effect of over 50% in size. Note: potency is the fitted concentration of half-maximal effect. Put shortly: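 P450-Glo CYP1A2 enzyme–proluciferin substrate mix with compound 10 min at room temperature, then NADPH regeneration 1 h at room temperature. Luciferin detection reagent added, luminescence read after 20 min; furafylline positive control.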

The target in assay [11] is Voltage-gated inwardly rectifying potassium channel KCNH2 (Homo sapiens) (UniProt Q12809). Put plainly: Human Ether-a-go-go-Related Gene (hERG) channel small molecule antagonists: fluorescence cell-based qHTS assay (AID 1671200). The essentials:
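Measured: Tl+ flux via fluorescence (480/540 nm) in hERG-expressing U2OS cells after 1 h dye loading at room temperature.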

The target of assay [12] is Cytochrome P450 3A4 (Homo sapiens) (UniProt P08684). Nature of the assay: Cytochrome P450 Family 3 Subfamily A Member 4 (CYP3A4) small molecule antagonists: luciferase reporter qHTS assay (AID 1671201). For activity change, negative = inhibition: series mostly up to about 120 µM. Note: nearly all actives have a fitted effect of over 50% in size. Note: potency is the fitted concentration of half-maximal effect. Put shortly: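 Setup: enzyme-substrate mix, compound pin transfer, 10 min RT. Reaction: NADPH regeneration solution, 1 h RT. Readout: detection reagent stops turnover, luminescence measured after 20 min, expressed in relative luminescence units.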

The target of assay [13] is Cytochrome P450 2C19 (Homo sapiens) (UniProt P33261). Nature of the assay: Cytochrome P450 Family 2 Subfamily C Member 19 (CYP2C19) small molecule antagonists: luciferase reporter qHTS assay (AID 1671197). For activity change, negative = inhibition: series mostly up to about 120 µM. Note: nearly all actives have a fitted effect of over 65% in size. Note: potency is the fitted concentration of half-maximal effect. Put shortly: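 Inhibition of CYP2C19 was scored from loss of luminescence in a P450-Glo proluciferin substrate assay, NADPH-started and run 1 h at 37C, with ketoconazole as positive control.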

Each structure is given as a SMILES string. Values without a mark were called inactive. Results filed as inconclusive are left out. The source made the active and inactive calls. Unless noted, calls come from the whole dose curve; as a rule, active = well fitted curve in the direction sought with a large enough effect in the repeat runs; inconclusive = weak or mixed curves; inactive = no such curve, though single readings can be large; an effect the other way counts as inactive or inconclusive.
% is set by controls: 0 for no effect and ±100 for the full control effect.

Chain of Cytochrome P450 2C9 (Homo sapiens) (P11712 whole entry, looked up): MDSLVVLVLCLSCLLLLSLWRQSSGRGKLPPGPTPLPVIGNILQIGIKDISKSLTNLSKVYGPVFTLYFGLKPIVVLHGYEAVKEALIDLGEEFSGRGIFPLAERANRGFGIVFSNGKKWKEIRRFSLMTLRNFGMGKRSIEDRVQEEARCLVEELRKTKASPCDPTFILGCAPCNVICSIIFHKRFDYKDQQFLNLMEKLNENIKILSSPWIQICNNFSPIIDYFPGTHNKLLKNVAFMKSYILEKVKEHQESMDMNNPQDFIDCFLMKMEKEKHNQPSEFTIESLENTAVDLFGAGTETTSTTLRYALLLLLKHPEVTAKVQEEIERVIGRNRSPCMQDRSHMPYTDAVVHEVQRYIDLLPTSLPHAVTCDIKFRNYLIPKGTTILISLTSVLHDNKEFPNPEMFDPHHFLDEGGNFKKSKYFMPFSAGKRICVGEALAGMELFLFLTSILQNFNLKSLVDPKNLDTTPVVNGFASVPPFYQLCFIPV
Chain of Nuclear receptor subfamily 1 group I member 2 (Homo sapiens) (O75469 whole entry, looked up): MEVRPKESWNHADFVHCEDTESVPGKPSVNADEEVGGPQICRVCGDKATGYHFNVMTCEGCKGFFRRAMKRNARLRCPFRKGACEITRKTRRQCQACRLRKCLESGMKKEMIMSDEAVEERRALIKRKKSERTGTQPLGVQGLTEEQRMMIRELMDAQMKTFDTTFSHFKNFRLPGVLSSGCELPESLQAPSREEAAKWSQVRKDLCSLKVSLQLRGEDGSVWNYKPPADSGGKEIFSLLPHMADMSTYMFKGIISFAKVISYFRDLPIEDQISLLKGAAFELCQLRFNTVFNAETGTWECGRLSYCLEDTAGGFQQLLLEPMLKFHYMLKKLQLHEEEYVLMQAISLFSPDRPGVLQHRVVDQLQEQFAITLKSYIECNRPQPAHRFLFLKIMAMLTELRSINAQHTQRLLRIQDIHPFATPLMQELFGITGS
Chain of Thyrotropin-releasing hormone receptor (Homo sapiens) (P34981 whole entry, looked up): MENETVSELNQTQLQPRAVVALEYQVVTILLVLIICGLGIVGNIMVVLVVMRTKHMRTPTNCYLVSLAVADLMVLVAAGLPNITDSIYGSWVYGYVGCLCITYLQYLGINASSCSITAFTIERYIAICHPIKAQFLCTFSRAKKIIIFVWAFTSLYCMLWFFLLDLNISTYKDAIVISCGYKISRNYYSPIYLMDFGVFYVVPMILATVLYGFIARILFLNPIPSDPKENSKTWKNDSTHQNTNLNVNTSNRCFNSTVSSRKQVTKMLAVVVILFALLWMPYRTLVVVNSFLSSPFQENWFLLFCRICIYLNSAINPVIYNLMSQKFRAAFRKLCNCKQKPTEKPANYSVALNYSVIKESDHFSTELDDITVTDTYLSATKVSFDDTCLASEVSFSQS
Chain of Voltage-gated inwardly rectifying potassium channel KCNH2 (Homo sapiens) (Q12809 whole entry, looked up): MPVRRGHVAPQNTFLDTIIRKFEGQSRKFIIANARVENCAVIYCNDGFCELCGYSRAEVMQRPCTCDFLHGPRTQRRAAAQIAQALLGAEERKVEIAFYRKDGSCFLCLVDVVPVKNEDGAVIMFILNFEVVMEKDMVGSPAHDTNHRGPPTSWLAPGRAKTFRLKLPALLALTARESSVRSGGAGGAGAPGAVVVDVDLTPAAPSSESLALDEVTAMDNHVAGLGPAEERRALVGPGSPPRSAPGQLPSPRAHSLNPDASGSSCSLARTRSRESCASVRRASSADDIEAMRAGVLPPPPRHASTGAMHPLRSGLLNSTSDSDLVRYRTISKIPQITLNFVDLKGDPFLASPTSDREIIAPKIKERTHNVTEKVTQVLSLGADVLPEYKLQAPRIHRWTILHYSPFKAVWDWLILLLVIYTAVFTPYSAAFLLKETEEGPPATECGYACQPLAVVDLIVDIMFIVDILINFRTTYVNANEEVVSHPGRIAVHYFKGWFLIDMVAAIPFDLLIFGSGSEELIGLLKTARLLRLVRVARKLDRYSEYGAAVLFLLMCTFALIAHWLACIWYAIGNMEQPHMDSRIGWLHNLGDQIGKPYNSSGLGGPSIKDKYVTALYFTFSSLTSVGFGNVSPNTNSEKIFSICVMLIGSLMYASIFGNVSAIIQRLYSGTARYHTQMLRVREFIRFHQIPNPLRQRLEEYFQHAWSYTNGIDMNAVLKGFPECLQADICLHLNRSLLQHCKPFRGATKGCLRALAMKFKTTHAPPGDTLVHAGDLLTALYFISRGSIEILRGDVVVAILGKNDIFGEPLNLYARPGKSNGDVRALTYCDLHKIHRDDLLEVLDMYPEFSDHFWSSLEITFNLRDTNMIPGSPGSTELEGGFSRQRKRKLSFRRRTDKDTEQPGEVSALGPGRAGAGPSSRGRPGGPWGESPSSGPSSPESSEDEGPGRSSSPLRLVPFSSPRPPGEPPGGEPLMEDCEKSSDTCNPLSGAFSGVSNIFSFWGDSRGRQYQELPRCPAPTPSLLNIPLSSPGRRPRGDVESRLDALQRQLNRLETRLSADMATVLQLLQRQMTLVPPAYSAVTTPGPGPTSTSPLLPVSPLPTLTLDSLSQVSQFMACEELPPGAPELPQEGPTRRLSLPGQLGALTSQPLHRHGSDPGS
Chain of Cytochrome P450 2D6 (Homo sapiens) (P10635 whole entry, looked up): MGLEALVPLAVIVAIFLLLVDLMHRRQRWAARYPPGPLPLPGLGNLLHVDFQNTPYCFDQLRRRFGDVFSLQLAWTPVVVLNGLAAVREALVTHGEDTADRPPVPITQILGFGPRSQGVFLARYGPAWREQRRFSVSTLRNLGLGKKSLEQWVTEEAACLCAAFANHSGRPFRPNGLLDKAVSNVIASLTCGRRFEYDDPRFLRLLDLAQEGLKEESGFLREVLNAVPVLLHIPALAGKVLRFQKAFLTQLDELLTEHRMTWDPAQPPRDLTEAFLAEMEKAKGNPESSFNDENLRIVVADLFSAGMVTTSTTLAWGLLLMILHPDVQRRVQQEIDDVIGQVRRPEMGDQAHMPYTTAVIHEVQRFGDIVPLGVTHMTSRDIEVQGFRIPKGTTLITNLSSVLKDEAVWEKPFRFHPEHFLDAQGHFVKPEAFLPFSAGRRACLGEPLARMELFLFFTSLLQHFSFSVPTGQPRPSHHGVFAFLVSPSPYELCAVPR
Chain of Cytochrome P450 3A4 (Homo sapiens) (P08684 whole entry, looked up): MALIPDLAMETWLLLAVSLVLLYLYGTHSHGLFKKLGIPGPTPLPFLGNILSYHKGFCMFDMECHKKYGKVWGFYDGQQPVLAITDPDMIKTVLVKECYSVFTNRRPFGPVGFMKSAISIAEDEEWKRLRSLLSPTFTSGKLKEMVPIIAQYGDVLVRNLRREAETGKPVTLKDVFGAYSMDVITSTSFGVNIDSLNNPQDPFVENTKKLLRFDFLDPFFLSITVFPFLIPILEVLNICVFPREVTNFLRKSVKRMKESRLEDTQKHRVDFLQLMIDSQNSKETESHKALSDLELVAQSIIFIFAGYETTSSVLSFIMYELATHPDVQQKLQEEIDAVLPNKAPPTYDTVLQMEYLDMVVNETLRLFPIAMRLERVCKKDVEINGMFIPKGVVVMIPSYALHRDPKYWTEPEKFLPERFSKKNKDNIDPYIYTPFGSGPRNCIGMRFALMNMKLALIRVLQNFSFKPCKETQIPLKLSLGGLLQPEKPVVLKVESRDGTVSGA
Chain of Cytochrome P450 1A2 (Homo sapiens) (P05177 whole entry, looked up): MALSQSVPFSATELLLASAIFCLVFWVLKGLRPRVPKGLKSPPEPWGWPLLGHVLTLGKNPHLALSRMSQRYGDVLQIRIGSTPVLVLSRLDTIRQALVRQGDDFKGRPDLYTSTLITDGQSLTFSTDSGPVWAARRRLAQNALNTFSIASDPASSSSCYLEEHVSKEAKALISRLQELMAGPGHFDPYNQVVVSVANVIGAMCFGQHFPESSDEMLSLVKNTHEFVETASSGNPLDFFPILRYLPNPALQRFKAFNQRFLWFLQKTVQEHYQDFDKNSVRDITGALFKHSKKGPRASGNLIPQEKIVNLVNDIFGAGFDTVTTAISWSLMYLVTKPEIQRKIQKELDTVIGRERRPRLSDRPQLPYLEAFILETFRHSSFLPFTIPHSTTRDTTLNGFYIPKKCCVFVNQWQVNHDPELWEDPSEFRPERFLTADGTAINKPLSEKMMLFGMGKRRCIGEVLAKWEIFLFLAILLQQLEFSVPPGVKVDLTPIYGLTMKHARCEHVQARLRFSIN
Chain of Cytochrome P450 2C19 (Homo sapiens) (P33261 whole entry, looked up): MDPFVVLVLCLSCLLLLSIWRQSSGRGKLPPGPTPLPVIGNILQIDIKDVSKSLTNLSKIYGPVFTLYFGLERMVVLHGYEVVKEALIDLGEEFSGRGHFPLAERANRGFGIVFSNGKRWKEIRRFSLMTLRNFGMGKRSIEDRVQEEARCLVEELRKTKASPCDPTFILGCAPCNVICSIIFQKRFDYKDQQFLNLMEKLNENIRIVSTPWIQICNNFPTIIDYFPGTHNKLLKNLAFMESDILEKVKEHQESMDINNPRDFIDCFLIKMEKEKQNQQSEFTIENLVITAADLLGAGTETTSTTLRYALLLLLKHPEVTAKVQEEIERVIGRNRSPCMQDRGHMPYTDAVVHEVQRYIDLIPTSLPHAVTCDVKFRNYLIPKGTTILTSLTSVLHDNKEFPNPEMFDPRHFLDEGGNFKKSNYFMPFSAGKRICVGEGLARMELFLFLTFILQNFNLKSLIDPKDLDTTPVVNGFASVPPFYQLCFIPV

For `CCCCCCCCCCCCCCCCCCCl`, the activation was -0.417% [at 5.23 µM] in [1] and 17.1% [at 8.39 µM] in [7]. Moreover, the activity change, negative = cytotoxicity in [2] was -2.79% [at 8.39 µM]; in assay [4] it was -4.93% [at 8.39 µM]; in assay [6], -0.332% [at 8.39 µM]. In addition, in [3], the caspase activation is 0.121% [at 8.39 µM]. Moreover, the caspase-3/7 activation in [5] is -1.95% [at 8.39 µM]. For the same molecule, the activity change, negative = inhibition in assay [8] is -4.65% [at 10.5 µM]; in [9], -2.7% [at 10.5 µM]; in [10] it was -4.9% [at 10.5 µM]; in [11], 6.07% [at 6.97 µM]; in assay [12], -1.1% [at 10.5 µM].
For `O=c1[nH][nH]c2ccccc12`, the outcome in assay [1] was inactive. The Potency result in [2], in assay [3], in [4], in assay [5], in assay [6] and in assay [7] was “inactive” in each case. The Potency entry in [8] and in assay [11] was “inactive” each time. In addition, the Potency in [13] is 81.2 µM (active); in assay [10], 10.2 µM (active); in [12], 32.3 µM (active).
On to `OCC(O)c1ccccc1` (stereo not drawn), for which the molecule was called inactive in assay [1]. In addition, the Potency entry in [2], in [3], in assay [4], in assay [5], in assay [6] and in [7] was “inactive” in each case. Moreover, the Potency entry in [8], in [13], in assay [9], in assay [11] and in assay [12] was “inactive” in each case.
`COC(=O)/C=C/C(C)=C\C=C\C(C)=C\C=C\C=C(C)\C=C\C=C(C)\C=C\C(=O)O`: the molecule was called inactive in [1]. Further, the Potency entry in assay [2], in assay [3], in assay [4], in assay [5], in assay [6] and in assay [10] was “inactive” in each case. The Potency result in assay [11] was “inactive”. The Potency in [7] is 54.5 µM (active); in [8] it was 39.9 µM (active).
As to `COc1ccc(C(=O)Nc2ccccc2)cc1[N+](=O)[O-]`, in assay [1], the molecule was called inactive. Also, the Potency entry in assay [2], in [3], in [4], in assay [5], in assay [6] and in assay [11] was “inactive” in each case. Also, the Potency in assay [7] was 30.9 µM (active); in [8] it was 40.2 µM (active); in assay [9] it was 35.9 µM (active); in assay [10], 5.68 µM (active); in [12], 35.9 µM (active).
Take `O=C(OCCCCCOC(=O)c1ccccc1)c1ccccc1`: the call in assay [1] was inactive. For the same molecule, the Potency result in [2], in assay [3], in assay [4], in assay [5], in assay [6] and in assay [7] was “inactive” throughout. Besides, the Potency entry in [8], in assay [11] and in assay [12] was “inactive” each time. For the same molecule, the values for the Potency in assay [9] and in assay [10] were 11.2 µM (active) and 7.96 µM (active), respectively.
As for `CCCCCCOC(=O)c1ccccc1`, the call in [1] was inactive. Further, the Potency entry in [2], in [3], in assay [4], in [5], in assay [6] and in assay [7] was “inactive” each time. In addition, the Potency result in assay [8], in assay [9], in assay [11] and in [12] was “inactive” each time. For the same molecule, the Potency in assay [10] is 20 µM (active).
As for `CC(=O)Nc1ccn(C2COC(COC(=O)c3ccccc3)O2)c(=O)n1` (stereo not drawn), in assay [1], the molecule was classed as inactive. Also, the Potency result in [2], in assay [3], in assay [4], in assay [5], in assay [6] and in assay [7] was “inactive” throughout. The Potency entry in assay [8], in [11] and in assay [12] was “inactive” each time. Also, the Potency in assay [10] was 24.5 µM (active).
On to `OCCc1ccncc1`, for which the molecule was classed as inactive in [1]. In addition, the Potency result in [2], in assay [3], in [4], in assay [5], in [6] and in [7] was “inactive” each time. Besides, in assay [11], the Potency result is “inactive”. Also, the Potency in assay [10] was 22.4 µM (active); in assay [12] it was 28.3 µM (active).

For the origin of these results see PubChem BioAssay (Tox21).
